Source: PubChem BioAssay AID720597 (Broad Institute, 2013)
Entries with a potency or affinity are not part of this list. Active and inactive are the calls of the source.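 How the source made its calls: active means fitted half-maximal dose no more than twice the top valid tested dose, for compounds that lower signal; inconclusive means fit invalid, or curve flat with activity between -70 and -30; inactive means potency past limit, curve flat within ±30, or signal increasing.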

What follows are compounds tested against NAD-dependent protein deacylase sirtuin-5, mitochondrial (Homo sapiens) (UniProt Q9NXA8) (assay: SIRT5 deacylase inhibitors, dose response, biochemical, fluorescence imaging, cherry-pick, set 6 (AID 720597;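 further: lower AMC signal can also come from blocking the trypsin step; 0% = median of neutral control wells and -100% = median of positive control wells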)). Conditions: Purified SirT5, succinyl-peptide-AMC/trypsin fluorescence; series mostly up to 15 µM; activity change, negative = inhibition: at the top concentration.
Chain of NAD-dependent protein deacylase sirtuin-5, mitochondrial (Homo sapiens) (Q9NXA8 whole entry, looked up): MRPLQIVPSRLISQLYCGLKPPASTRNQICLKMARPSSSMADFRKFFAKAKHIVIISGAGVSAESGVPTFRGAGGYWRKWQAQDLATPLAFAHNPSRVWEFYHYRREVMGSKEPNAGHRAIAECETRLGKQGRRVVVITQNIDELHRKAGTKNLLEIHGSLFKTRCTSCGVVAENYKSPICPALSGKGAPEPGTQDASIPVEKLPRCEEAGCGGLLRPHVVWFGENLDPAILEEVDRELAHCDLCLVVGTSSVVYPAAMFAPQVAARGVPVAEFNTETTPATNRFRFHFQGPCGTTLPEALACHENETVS

SMILES | activity change, negative = inhibition | outcome
COc1ccc(S(=O)(=O)Nc2ccc3c(c2)CC(=O)N([C@@H](C)CO)C[C@H](C)[C@H](CN(C)Cc2ccc(Oc4ccccc4)cc2)O3)cc1 | -24.4% (inactive) | 
Cc1ccc(S(=O)(=O)N(C)C[C@H]2OCCCC[C@H](C)Oc3ccc(NS(=O)(=O)c4ccc(Cl)cc4)cc3C(=O)N([C@@H](C)CO)C[C@@H]2C)cc1 | 2.27% (inactive) | 
COc1ccccc1-c1ccc2c(c1)O[C@H](CN(C)S(=O)(=O)c1ccccc1)[C@@H](C)CN([C@@H](C)CO)S2(=O)=O | 9.71% (inactive) | 
COc1ccc(S(=O)(=O)Nc2ccc3c(c2)C(=O)N([C@H](C)CO)C[C@@H](C)[C@H](CN(C)Cc2ccc(C(F)(F)F)cc2)OCCCC[C@@H](C)O3)cc1 | -1.61% (inactive) | 
C[C@@H]1CN([C@H](C)CO)S(=O)(=O)c2ccc(C#Cc3ccccc3F)cc2O[C@H]1CN(C)C(=O)c1ccc2c(c1)OCO2 | 22.1% (inactive) | 
C[C@@H]1CCCCO[C@@H](CN(C)C(=O)Nc2ccc(C(F)(F)F)cc2)[C@@H](C)CN([C@H](C)CO)C(=O)c2cc(NS(=O)(=O)c3ccc(Cl)cc3)ccc2O1 |  | inactive
C[C@@H]1CN([C@H](C)CO)S(=O)(=O)c2ccc(C#Cc3ccccn3)cc2O[C@@H]1CN(C)Cc1cccc(F)c1 | -5.39% (inactive) | 
C[C@H]1CN([C@@H](C)CO)S(=O)(=O)c2ccc(/C=C/c3ccccc3)cc2O[C@H]1CN(C)C(=O)c1ccc2c(c1)OCO2 | -5.88% (inactive) | 
C[C@@H]1CCCCO[C@H](CN(C)Cc2ccc(C(F)(F)F)cc2)[C@H](C)CN([C@H](C)CO)C(=O)c2cc(NC(=O)c3ccncc3)ccc2O1 | -22.7% (inactive) | 
COc1ccccc1NC(=O)Nc1ccc2c(c1)C(=O)N(C)C[C@H](OC)[C@H](C)CN[C@@H](C)CO2 | -29.5% (inactive) | 
COc1ccc(S(=O)(=O)Nc2ccc3c(c2)C(=O)N([C@@H](C)CO)C[C@@H](C)[C@H](CN(C)Cc2ccc(Oc4ccccc4)cc2)O3)cc1 | -10.1% (inactive) | 
